Screening results (PubChem)
HT1080NT lethal: qHTS for induction of synthetic lethality in tumor cells producing 2HG: qHTS for the HT-1080-NT fibrosarcoma cell line | Potency, µM (highest dose often 46.1 µM), inactives show top-dose activity, negative = less viability, hits mostly cytotoxic | AID 686970, 2013 | 360,000 compounds, 1.6% hits | HT-1080-NT fibrosarcoma viability, CellTiter-Glo ATP luminescence, 48 h;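 note: NT is the 2HG producing partner of a matched IDH1 knockdown line; potency is the fitted concentration of half-maximal effect; 0% = DMSO-treated cells and -100% = media-only wells without cells; nearly all actives have a fitted effect of over 55% in size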
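Luminescent CellTiter-Glo readout after 48 hours of compound exposure at 37 degrees C defined viability of HT-1080-NT cells. Activity was normalized to DMSO wells and cell-free media wells; concentration-response curves were fitted and assigned curve classes.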
DT40 TDP1 CPT: qHTS for Inhibitors of human tyrosyl-DNA phosphodiesterase 1 (TDP1): qHTS in cells in presence of CPT; AID 686979, 2013; 420,000 compounds, 12% hits; chicken DT40 Tdp1-/-;hTDP1 cells + 20 nM CPT, ATP luminescence, 48 h; Potency, µM (highest dose often 46.2 µM), without a hit: at the top dose activity change, negative = growth inhibition, actives largely listed as inhibitors; note: potency is the fitted concentration of half-maximal effect; nearly all actives have a fitted effect of over 55% in size
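Chicken DT40 Tdp1-/- cells complemented with human TDP1, 400 cells/well, exposed to compounds plus 20 nM camptothecin for at least 48 h at 37 C; viability read as ATP content by CellTiter-Glo luminescence.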
DT40 TDP1 no CPT: qHTS for Inhibitors of human tyrosyl-DNA phosphodiesterase 1 (TDP1): qHTS in cells in absence of CPT; DT40 Tdp1-/- hTDP1 cells, no CPT, ATP luminescence, 48 h; Potency, µM (series often up to 46.2 µM), for inactives: at the highest dose activity change, negative = growth inhibition, most hits filed as inhibitors; 420,000 compounds, 15% hits; note: potency is the fitted concentration of half-maximal effect; nearly all actives have a fitted effect of over 55% in size
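Luminescent ATP content (CellTiter-Glo) served as the growth readout. Knockout chicken DT40 cells expressing human TDP1 were exposed to compounds without camptothecin for a minimum 48 hr at 37 °C.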
HT1080 IDH1KD tx: qHTS for induction of synthetic lethality in tumor cells producing 2HG: qHTS for the HT-1080-IDH1KD cell line; HT-1080 IDH1 knockdown viability, ATP luminescence, 48 h; 360,000 compounds, 2% hits; Potency, µM (highest dose often 46.1 µM), without a hit: at the top dose activity, negative = toxicity, actives largely listed as cytotoxic;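 note: potency is the fitted concentration of half-maximal effect; 0% = DMSO wells and -100% = cell-free medium wells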
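Assay cells: HT-1080 with IDH1 knockdown, 750 per well, RPMI/5% FBS. Exposure: 48 h at 37 °C following 2 h pre-incubation. Read: CellTiter-Glo luminescence; fitted concentration-response, curve class assigned.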
IL1B secr inh: qHTS for Inhibitors of Inflammasome Signaling: IL-1-beta AlphaLISA Primary Screen; 360,000 compounds, 4.7% hits; THP-1 LPS/ATP IL-1B secretion, AlphaLISA, 16 h; stronger effect = lower value; activity change, % at 57.5 µM; in the data active = activity change below about -50%; inconclusive = mostly about -30% to -49%
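Secreted IL-1B measured by AlphaLISA bead assay after 16 h compound exposure of THP-1 cells; compounds (final up to 57.5 uM) added 1 h before LPS (250 ng/mL) and ATP (1.25 mM) stimulation; lower signal means less secretion.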
Starred values were filed as active, the others as inactive; i = inactive; ? = inconclusive; nt = not tested or not shown; ! = not confirmed by another sample; [ ] = another dose, or the depositor's remark. Rows were chosen to be rich in hits. Some 19% of all compounds tested hit in one or more screens of this group. Unless noted, calls come from the whole dose curve; as a rule, active = well fitted curve in the direction sought with a large enough effect; inconclusive = small, poorly fitted or top-dose-only effect, or another doubt; inactive = no such curve, though single readings can be large; an effect the other way counts as inactive or inconclusive. Unless noted, % is set by controls: 0 for no effect and ±100 for the full control effect.

SMILES | HT1080NT lethal | DT40 TDP1 CPT | DT40 TDP1 no CPT | HT1080 IDH1KD tx | IL1B secr inh
CC1=C(C(=O)N(C)C)CC(CC(=O)NCc2cccc3ccccc23)C(=O)N1CCC1=CCCCC1 (stereo not given) | 3.0% | ? | ? | -0.8% | -19.2
C=CCn1c(=O)c2c(C)c(C)sc2n2c(Nc3ccccc3)nnc12 | ? | 23.1µM* | 23.1µM* | ? | -17.6
COC(=O)c1ccc2c(=O)n(CCCCCC(=O)N3CCN(c4ccc(F)cc4)CC3)c(=O)[nH]c2c1 | 9.3% | 16.4µM* | 11.6µM* | 19.7% | 28.3
CN(CC(=O)Nc1ccc(OC(F)(F)F)cc1)S(=O)(=O)c1ccc2c(c1)CCC(=O)N2 | nt | ? | 11.6µM* | nt | nt
CN(C)Cc1c(C(=O)N/N=C/c2cccc(OCc3ccccc3)c2)nnn1-c1nonc1N | 9.1% | -27.0% | -6.2% | -5.4% | 10.8
CCOc1ccccc1NC(=O)CN1C(=O)C(C)SC(C)C1=O (stereo not given) | 13.2% | 0.3% | -1.7% | 6.9% | -10.8
CC(=O)Nc1cc(-c2nn(C)c(=O)c3ccccc23)ccc1N1CCOCC1 | -1.3% | 26.5% | 5.5% | 11.8% | 16.0
CCOc1ncccc1C(=O)OCC(=O)c1ccc(Br)s1 | -1.7% | ? | 4.61µM* | -2.7% | -11.2
COc1ccc(CNC(=O)c2cc(C)nc3ccccc23)cc1OC | 0.7% | 3.4% | -22.5% | -0.2% | 35.5
O=C1CN(C(=O)CSc2nc3ccccc3c(=O)n2Cc2ccc(F)cc2)c2ccccc2N1 | -24.7% | -27.9% | ? | -24.6% | -71.0*
CCC1Oc2ccccc2N(CC(=O)NCCCN2CCN(c3ccc(OC)cc3)CC2)C1=O (stereo not given) | -11.0% | -4.9% | -11.8% | -10.2% | -14.9
Oc1ccccc1-c1cc(-c2ccccc2)n[nH]1 | 5.1% | ? | ? | 0.9% | 12.6
CCSc1nnc(CNC(=O)c2ccccc2F)n1-c1ccccc1OC | 12.8% | 13.0% | 1.0% | 1.9% | 5.0
O=C(c1ccc(F)cc1)C(CN1CCOCC1)c1ccccc1 (stereo not given) | -8.9% | 1.84µM* | 1.3µM* | 5.17µM* | -64.1*
CC(=O)N(C)c1ccc(NC(=S)NCC(C)C)cc1 | 10.2% | -7.4% | 10.8% | -1.7% | 31.0
COc1cc([C@@H]2c3cc4c(cc3[C@@H](O)[C@H]3COC(=O)[C@H]23)OCO4)cc(OC)c1O[Si](C)(C)C(C)(C)C | ? | 13µM* | 14.6µM* | ? | -87.9*
O=C(COC(=O)c1ccccc1Cl)NCc1cccs1 | 4.7% | -4.0% | -0.2% | 9.3% | 6.7
O=c1c(S(=O)(=O)c2ccc(Cl)cc2)cn(Cc2ccccc2F)c2ccc(F)cc12 | -19.0% | ? | 23.1µM* | -3.7% | -11.7
Cc1nnc(NC(=O)C2CC(=O)N(c3ccccc3)C2)s1 (stereo not given) | ? | -7.3% | -0.8% | 8.0% | -10.4
CCOc1ncccc1C(=O)Nc1cccc(S(=O)(=O)N2CCOCC2)c1 | 1.9% | -16.8% | -27.9% | 1.5% | 17.1
O=C(CCNC(=O)Cn1ccc2ccccc2c1=O)NCCN1CCN(c2cccc(Cl)c2)CC1 | -10.9% | -27.4% | ? | -7.8% | -16.8
CCOC(=O)c1cnc2ccc(C(=O)OC)cc2c1NCCN1CCOCC1 | -2.1% | ? | -18.3% | 13.6% | -26.8
COC(=O)c1ccc(C(=O)OC)c(NC(=O)CN2CCN(c3ccccc3OC)CC2)c1 | -4.6% | ? | 25.9µM* | 8.9% | -10.0
COc1ccc(N(CC(=O)NCc2ccccc2)S(=O)(=O)c2c(C)n[nH]c2C)cc1 | 14.8% | 20.6µM* | -2.6% | 0.5% | -26.1
CCCN1C(=O)C(Cc2nc3ccccc3c(=O)n2-c2ccc(OC)cc2)c2cc(C)ccc21 (stereo not given) | nt | 9.2µM* | 4.11µM* | nt | nt
SMILES | HT1080NT lethal | DT40 TDP1 CPT | DT40 TDP1 no CPT | HT1080 IDH1KD tx | IL1B secr inh
O=C(CSc1ccc(-c2cccnc2)nn1)Nc1ccc(F)cc1 | -0.2% | -21.6% | -5.6% | -5.8% | 1.1
COCCCNC(=O)c1cn(-c2cccc(OC)c2)c(=O)c2ccccc12 | 0.0% | -2.3% | 2.0% | -2.4% | -3.8
CC(=O)Nc1ccccc1N(C)S(=O)(=O)c1ccc(C)cc1 | -22.9% | 23.1µM* | 23.1µM* | ? | 24.1
O=C(Cc1cccc2ccccc12)Nc1nc2ccccc2[nH]1 | 12.6µM* | ? | -25.3% | 12.6µM* | 55.5
COc1ccc(C(=O)N2CCN(c3ccccc3)CC2)cc1S(=O)(=O)N1CCOCC1 | 12.0% | 14.9% | -17.6% | -0.7% | -1.0
Cc1ccc(C(=O)C2CCN(CC(=O)Nc3ccc4c(c3)OCCO4)CC2)cc1 | -7.5% | -26.6% | ? | -18.9% | -7.0
CCNC(=O)CC1C(=O)N(c2ccc(C)cc2)C(=O)N1CCC(C)C (stereo not given) | 20.2% | 0.1% | -0.4% | 23.1% | 14.1
COc1cc(NC(=O)C2=C(N3CCOCC3)/C(=C\c3ccc(N(C)C)cc3)CCC2)cc(OC)c1OC | ? | 7.31µM* | 2.91µM* | 29.1µM* | 0.0
CCc1ccc(NC(=O)C2CCCN2S(=O)(=O)c2ccc3c(c2)CCCC(=O)N3)cc1 (stereo not given) | nt | 16.4µM* | 18.4µM* | nt | nt
CCN(CC)CCN1CCN(c2cncc(-c3ccc4ccccc4c3)n2)CC1 | 23.1µM* | 11.6µM* | 16.4µM* | 16.4µM* | -59.5*
CC(=O)n1cc([C@H]2C=C(C(=O)N3CCN(Cc4ccccc4)CC3)O[C@@H](OCc3ccc(CO)cc3)C2)c2ccccc21 | -15.2% | 7.31µM* | 7.31µM* | -19.4% | 0.0
Brc1ccc(-c2noc3c2-c2nc(C4CCCCC4)sc2CC3)cc1 | 19.9% | -8.4% | -8.2% | 12.2% | 19.2
CCOc1ccc2[nH]c3ncccc3c(=O)c2c1 | -16.0% | 3.6% | ? | -13.5% | -59.7*
CC1=C(C(=O)OCc2ccc3c(c2)OCO3)C(c2cccc([N+](=O)[O-])c2)NC(=O)N1 (stereo not given) | -21.8% | ? | ? | -1.7% | -10.1
CCOC(=O)C1(CCc2ccccc2)CCN(C(=O)C2CCCO2)CC1 (stereo not given) | 15.9% | -15.3% | ? | -3.2% | -9.0
CC(=O)Nc1ccc(NC(=O)c2nc(S(=O)(=O)Cc3ccccc3)ncc2Cl)cc1 | -2.6% | 0.259µM* | 0.461µM* | -3.1% | nt
